For 40 molecules, Potency and outcome results are on record in PubChem BioAssay (NCATS).

Structures are written as SMILES. Records with an inconclusive call do not appear. A call without a number means that no potency is given here. Active and inactive are the calls of the source. Calls come from the whole dose curve; as a rule, active = well fitted curve in the direction sought with a large enough effect; inconclusive = small, poorly fitted or top-dose-only effect, or another doubt; inactive = no such curve, though single readings can be large; an effect the other way counts as inactive or inconclusive. Where a SMILES comes first, the peptide text is derived from it. Bridges are numbered along the chain shown (N, C = ends). [ ]: non-standard residue; d: D form. hArg = N=C(N)NCCCC[C@H](N)C(=O)O; Mpa = O=C(O)CCS

For test [1], the target named is Voltage-gated inwardly rectifying potassium channel KCNH2 (Homo sapiens) (UniProt Q12809). As to the kind of experiment: qHTS Assay for Small Molecule Inhibitors of the Human hERG Channel Activity (AID 588834).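 Note: top concentration of the series differs between compounds; lower thallium flux fluorescence means stronger hERG block; nearly all actives have a fitted effect of over 50% in size.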 The method in brief:
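Step 1: BacMam hERG transduction of U2OS, 4 hrs RT. Step 2: overnight 37 °C, plate 2000 cells/well, 4 hr. Step 3: FluxOR load, compound 10 min, stimulate, read fluorescence.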

Test [2] has as its target Luciferin 4-monooxygenase (Photinus pyralis) (UniProt P08659). The experiment in a line: Biochemical firefly luciferase enzyme assay for NPC (AID 624030).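 Note: purified P. pyralis luciferase at 10 nM with luciferin and ATP substrate; series mostly up to about 59 µM; nearly all actives have a fitted effect of over 70% in size.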 The method, boiled down: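 Direct inhibition of firefly luciferase enzyme (10 nM final, 50 mM Tris Acetate) assessed by luminescence within 5 minutes. Percent activity scaled between DMSO and PTC124 positive control, with concentration-effect curves classified by fit quality and response.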

Test [3] in a line: S16 Schwann cell viability assay (CellTiter-Glo assay) (AID 624031).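 Note: cellular ATP luminescence as a viability measure; series mostly up to about 58 µM; nearly all actives have a fitted effect of over 70% in size.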 The method, boiled down:
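This viability control uses native rat S16 Schwann cells grown in DMEM plus 10% FBS. After a 24 h compound treatment at 37 °C, CellTiter-Glo luminescence reports ATP content, scaled against DMSO-treated and cell-free wells.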

Test [4] is described as follows: S16 Schwann cell PMP22 intronic element firefly luciferase assay (AID 624032). Note: nearly all actives have a fitted effect of over 30% in size. Note: potency is the fitted concentration of half-maximal effect. The method, boiled down:
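Luciferase reporter of PMP22 intronic-element expression in stably transfected S16 rat Schwann cells, read by ONE-Glo luminescence after 24 h compound exposure at 37 C. Activity scaled between DMSO (0%) and positive-control PTC124; concentration-effect curves quality-classified.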

Chain of Luciferin 4-monooxygenase (Photinus pyralis) (P08659 whole entry, looked up): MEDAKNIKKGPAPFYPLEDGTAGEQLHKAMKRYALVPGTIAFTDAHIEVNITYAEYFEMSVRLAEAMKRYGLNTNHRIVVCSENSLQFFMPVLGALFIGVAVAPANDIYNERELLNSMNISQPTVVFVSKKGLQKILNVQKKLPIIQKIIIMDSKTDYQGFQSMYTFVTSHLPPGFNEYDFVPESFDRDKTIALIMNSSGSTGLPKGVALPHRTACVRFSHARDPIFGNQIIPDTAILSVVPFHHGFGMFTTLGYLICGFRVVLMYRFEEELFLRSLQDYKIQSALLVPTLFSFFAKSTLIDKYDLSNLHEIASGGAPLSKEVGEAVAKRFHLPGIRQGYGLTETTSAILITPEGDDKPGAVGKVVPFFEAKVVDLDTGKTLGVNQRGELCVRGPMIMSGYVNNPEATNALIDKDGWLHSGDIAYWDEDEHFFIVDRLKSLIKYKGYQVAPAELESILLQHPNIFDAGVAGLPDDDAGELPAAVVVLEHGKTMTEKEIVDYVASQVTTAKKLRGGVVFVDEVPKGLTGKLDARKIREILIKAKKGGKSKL
Chain of Voltage-gated inwardly rectifying potassium channel KCNH2 (Homo sapiens) (Q12809 whole entry, looked up): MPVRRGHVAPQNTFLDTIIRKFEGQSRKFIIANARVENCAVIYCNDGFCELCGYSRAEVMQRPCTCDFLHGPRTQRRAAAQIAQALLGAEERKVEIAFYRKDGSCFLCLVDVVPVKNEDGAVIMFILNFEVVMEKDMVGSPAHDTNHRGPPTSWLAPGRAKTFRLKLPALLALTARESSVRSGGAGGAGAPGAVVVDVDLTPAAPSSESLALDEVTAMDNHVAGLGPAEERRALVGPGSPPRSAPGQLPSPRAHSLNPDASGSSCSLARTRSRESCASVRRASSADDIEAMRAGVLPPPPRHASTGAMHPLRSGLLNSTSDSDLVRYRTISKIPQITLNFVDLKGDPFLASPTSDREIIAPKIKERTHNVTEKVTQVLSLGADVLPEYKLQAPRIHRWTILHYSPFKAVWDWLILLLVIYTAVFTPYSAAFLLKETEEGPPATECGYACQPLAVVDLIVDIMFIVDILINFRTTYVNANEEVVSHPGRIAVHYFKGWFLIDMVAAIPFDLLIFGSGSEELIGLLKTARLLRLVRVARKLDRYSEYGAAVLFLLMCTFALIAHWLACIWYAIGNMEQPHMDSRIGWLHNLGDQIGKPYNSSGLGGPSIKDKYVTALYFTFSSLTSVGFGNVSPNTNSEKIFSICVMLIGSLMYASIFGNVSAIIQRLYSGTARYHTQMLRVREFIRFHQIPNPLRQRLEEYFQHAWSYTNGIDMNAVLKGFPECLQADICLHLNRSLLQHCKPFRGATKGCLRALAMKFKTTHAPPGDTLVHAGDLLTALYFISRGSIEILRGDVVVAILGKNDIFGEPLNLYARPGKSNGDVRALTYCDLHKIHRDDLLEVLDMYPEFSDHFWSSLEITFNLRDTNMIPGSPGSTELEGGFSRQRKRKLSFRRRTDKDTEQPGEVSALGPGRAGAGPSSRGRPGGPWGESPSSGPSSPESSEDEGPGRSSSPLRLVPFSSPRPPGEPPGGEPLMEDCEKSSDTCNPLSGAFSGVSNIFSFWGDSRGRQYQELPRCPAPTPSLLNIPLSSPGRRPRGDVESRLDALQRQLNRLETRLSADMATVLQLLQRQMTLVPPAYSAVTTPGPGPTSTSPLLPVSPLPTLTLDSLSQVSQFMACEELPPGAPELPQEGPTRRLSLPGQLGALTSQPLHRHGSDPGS

For `O[C@@H]1CO[C@H]2[C@@H]1OC[C@@H]2O`, the Potency entry in test [1], in test [2] and in test [4] was “inactive” each time. For the same molecule, the molecule was called inactive in test [3].
`Cc1ccc(S(=O)(=O)NC(=O)NC2CCCCCCC2)cc1`: the Potency entry in test [1], in test [2] and in test [4] was “inactive” each time. Besides, the call in test [3] was inactive.
With `O=c1[nH]cnc2nc[nH]c12`, the Potency result in test [1], in test [2] and in test [4] was “inactive” in each case. Further, the result in test [3] was inactive.
For `Nc1ncnc2c1ncn2[C@@H]1O[C@H](COP(=O)(O)O)[C@@H](O)[C@H]1O`, the Potency entry in test [1], in test [2] and in test [4] was “inactive” in each case. Also, in test [3], the outcome was inactive.
`COc1ccc(C(=O)NCc2ccc(OCCN(C)C)cc2)cc1OC`: the Potency result in test [1], in test [2] and in test [4] was “inactive” throughout. Also, the result in test [3] was inactive.
For the molecule `Cc1cc(C)c(NC(=O)CN(CC(=O)O)CC(=O)O)c(C)c1Br`, the Potency result in test [1], in test [2] and in test [4] was “inactive” throughout. Moreover, in test [3], the molecule was called inactive.
Take `CCOC(=O)[C@H](CCc1ccccc1)N[C@@H](C)C(=O)N1CCC[C@H]1C(=O)O`: the Potency result in test [1] and in test [2] was “inactive” each time. Further, in test [3], the call was inactive. The Potency in test [4] is 14.4 nM (active).
As for `NC(=O)[C@@H]1CSSCCC(=O)N[C@@H](CCCCN=C(N)N)C(=O)NCC(=O)N[C@@H](CC(=O)O)C(=O)N[C@@H](Cc2c[nH]c3ccccc23)C(=O)N2CCC[C@H]2C(=O)N1` ([Mpa][hArg]GDWPC-NH2; disulfide 1-7), the Potency result in test [1], in test [2] and in test [4] was “inactive” each time. Moreover, in test [3], the call was inactive.
As for `CCc1nnc(NS(=O)(=O)c2ccc(N)cc2)s1`, the Potency entry in test [1], in test [2] and in test [4] was “inactive” throughout. Moreover, in test [3], the molecule was called inactive.
For `CN1C[C@@H]2C[C@H]1CN2c1cc2c(cc1F)c(=O)c(C(=O)O)cn2C1CC1`, the Potency entry in test [1], in test [2] and in test [4] was “inactive” each time. Moreover, the call in test [3] was inactive.
`Cc1[nH]c(C)c(Cl)c(=O)c1Cl`: the Potency entry in test [1], in test [2] and in test [4] was “inactive” each time. The molecule was classed as inactive in test [3].
Turning to `O=C(CN1CCNCC1)NC1CCCCC1`, the Potency entry in test [1], in test [2] and in test [4] was “inactive” each time. For the same molecule, in test [3], the outcome was inactive.
As to `CCCOC(=O)c1ccc(N)cc1`, the Potency result in test [1], in test [2] and in test [4] was “inactive” throughout. In test [3], the molecule was classed as inactive.
With `CC(=O)Oc1cccc(C)c1`, the Potency result in test [1], in test [2] and in test [4] was “inactive” in each case. The call in test [3] was inactive.
With `COc1ccc(NS(=O)(=O)c2ccc(N)cc2)nn1`, the Potency result in test [1], in test [2] and in test [4] was “inactive” throughout. Further, the result in test [3] was inactive.
With `CCN(CC)CCc1nc(-c2ccccc2)no1`, the Potency result in test [1], in test [2] and in test [4] was “inactive” throughout. In addition, the molecule was called inactive in test [3].
Take `CC(=O)OC[C@H]1O[C@@](COC(C)=O)(O[C@H]2O[C@H](COC(C)=O)[C@@H](OC(C)=O)[C@H](OC(C)=O)[C@H]2OC(C)=O)[C@@H](OC(C)=O)[C@@H]1OC(C)=O`: the Potency result in test [1], in test [2] and in test [4] was “inactive” each time. Further, the outcome in test [3] was inactive.
With `Cc1c(C)c2c(c(C)c1OC(=O)c1cccnc1)CC[C@@](C)(CCC[C@H](C)CCC[C@H](C)CCCC(C)C)O2`, the Potency entry in test [1], in test [2] and in test [4] was “inactive” in each case. For the same molecule, the molecule was called inactive in test [3].
Regarding `NC(=O)c1ccc([N+](=O)[O-])cc1Cl`, the Potency entry in test [1], in test [2] and in test [4] was “inactive” throughout. Further, in test [3], the molecule was classed as inactive.
Take `CC(C)C[C@@H](N)C(=O)O`: the Potency entry in test [1], in test [2] and in test [4] was “inactive” each time. The result in test [3] was inactive.
With `CCCCCCCCCCCCCCCCN`, the Potency result in test [1], in test [2] and in test [4] was “inactive” in each case. Moreover, the call in test [3] was inactive.
As to `CC[N+](C)(CC)CCOC(=O)C1c2ccccc2Oc2ccccc21`, the Potency entry in test [1], in test [2] and in test [4] was “inactive” in each case. The call in test [3] was inactive.
Take `OCc1ccc(Cl)cc1Cl`: the Potency entry in test [1], in test [2] and in test [4] was “inactive” throughout. Moreover, the molecule was called inactive in test [3].
Consider `O=c1[nH]c(=O)c2ccccc2o1`, for which the Potency entry in test [1], in test [2] and in test [4] was “inactive” throughout. For the same molecule, the molecule was classed as inactive in test [3].
Take `CC(=O)Oc1cccc(O)c1`: the Potency entry in test [1], in test [2] and in test [4] was “inactive” throughout. Further, the molecule was called inactive in test [3].
`O=C(O)Cc1cn(-c2ccccc2)nc1-c1ccc(Cl)cc1`: the Potency entry in test [1], in test [2] and in test [4] was “inactive” in each case. For the same molecule, the result in test [3] was inactive.
For the molecule `c1ccc2[nH]ccc2c1`, the Potency entry in test [1] and in test [4] was “inactive” throughout. In test [3], the molecule was called inactive.
Regarding `NCC1CCC(C(=O)Oc2ccc(CCC(=O)O)cc2)CC1` (centres undefined), in test [2], the Potency entry is “inactive”. Moreover, in test [3], the molecule was classed as inactive.
In the case of `CC(C)CCCC(C)CCCC(C)CCCCC(C)CCCC(C)CCCC(C)C` (centres undefined), the Potency entry in test [1] and in test [4] was “inactive” each time. In addition, the outcome in test [3] was inactive.
For the molecule `C[C@@H](N)C(=O)O`, the Potency result in test [1] and in test [4] was “inactive” in each case. Also, the outcome in test [3] was inactive.
For the molecule `COC(=O)c1ccccc1C(=O)c1ccc(OCCN2CCCCC2)cc1`, the Potency result in test [1] and in test [4] was “inactive” throughout. The molecule was classed as inactive in test [3].
Consider `CC(=O)N(CC(O)CO)c1c(I)c(C(=O)NCC(O)CO)c(I)c(C(=O)NCC(O)CO)c1I` (centres undefined), for which the Potency result in test [1] and in test [4] was “inactive” throughout. Further, the molecule was classed as inactive in test [3].
As for `NS(=O)(=O)c1ccc(NC(=O)CCC(=O)O)cc1`, the Potency entry in test [1] and in test [4] was “inactive” each time. Besides, in test [3], the outcome was inactive.
For the molecule `CC(=O)N[C@@H](Cc1ccc(O)cc1)C(=O)O`, in test [1], the Potency result was “inactive”. The outcome in test [3] was inactive.
With `NNc1nnc(NN)c2ccccc12`, the Potency entry in test [1] and in test [4] was “inactive” each time. Moreover, the call in test [3] was inactive.
With `O=C1c2ccccc2S(=O)(=O)N1CCCCN1CCN(c2ncccn2)CC1`, in test [2], the Potency entry is “inactive”. Further, the molecule was called inactive in test [3].
As to `Cc1c(Cn2ccnc2)c2ccccc2n1CCC(=O)O`, the Potency result in test [2] was “inactive”. In addition, the molecule was called inactive in test [3].
Turning to `O=C(O)Cn1c(C(=O)Nc2nc(-c3ccccc3Cl)cs2)cc2ccccc21`, the Potency result in test [1] and in test [4] was “inactive” in each case.
On to `C[C@@H]1O[C@@H](OC[C@H]2O[C@@H](Oc3c(-c4ccc(O)c(O)c4)oc4cc(O)cc(O)c4c3=O)[C@H](O)[C@@H](O)[C@@H]2O)[C@H](O)[C@H](O)[C@H]1O`, for which the Potency entry in test [1] and in test [4] was “inactive” throughout.
`COc1ccccc1OC(=O)Oc1ccccc1OC`: the Potency result in test [1] was “inactive”. In test [3], the molecule was called inactive.
